# According to PubChem BioAssay:
# Active and inactive are the calls of the source.
# How the values were obtained:
# Albumin (Bos taurus) = Albumin (Bos taurus) (UniProt P02769); assay: compounds binding labelled BSA control protein – biochemical, small-molecule microarray, Alexa647 label, 635/667 nm fluorescence, artefact control for SMM control protein annotation, profiling panel (AID 1118); conditions: BSA-A647 binding, fluorescence 635 nm, higher = more signal;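 note: score merges 667 nm emission intensity and signal-to-noise per printed compound spot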
# [1] = probe aXIP binding to arrayed compounds – biochemical, NeuroSMM set, 635/667 nm fluorescence, primary screen (AID 1119); conditions: small-molecule microarray, higher = more signal, called active from +8 up or from −8 down;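 note: probe is the protein aXip251-270 applied at 1 µg/mL to compound-printed slides; binding of probe to printed compounds measured as 667 nm fluorescence plus signal to noise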
# [2] = probe aNOTCH3 binding on compound microarray – biochemical, small-molecule microarray, 635/667 nm fluorescence, primary screen (AID 1120); conditions: higher = more signal;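 note: probe is a biotin-tagged antibody raised against NOTCH3 rather than NOTCH3 protein; score merges spot fluorescence near 667 nm with spot signal to noise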
# [3] = probe aNOTCH2 binding on compound microarray – biochemical, small-molecule microarray, 635/667 nm fluorescence, primary screen (AID 1121); conditions: higher = more signal;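 note: score merges feature fluorescence read at 667 nm with its signal to noise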
# [4] = target: Carbonic anhydrase 2 (Homo sapiens) (UniProt P00918); assay: compounds binding carbonic anhydrase 2 – biochemical, small-molecule microarray, Alexa647-labelled CAII, profiling panel (AID 1122); conditions: CAII-A647 binding fluorescence, higher = more signal
# [5] = COS7 lysate on small-molecule microarray, probe aHis, 635 nm (AID 1123); conditions: COS7 cell lysate, fluorescence, higher = more signal;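 note: z-score combines 667nm fluorescence intensity with signal-to-noise per printed compound spot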
# [6] = probe aLAP1 signal on lysate-treated microarray – cell lysate, small-molecule microarray, COS7 lysate, primary screen (AID 1124); conditions: probe aLAP1, fluorescence, higher = more signal;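 note: lysate comes from COS7 cells expressing LAP1 and is applied at 0.3 µg/mL; score merges spot fluorescence near 667 nm with signal-to-noise over triplicate slides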
# Sam68 (KHDRBS1) = assay: compounds binding KHDRBS1 protein – biochemical, small-molecule microarray, 635 nm fluorescence, primary screen (AID 1125); conditions: higher = more signal;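 note: score merges 667 nm channel intensity with signal to noise over triplicate slides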
# [7] = test system: Chordin-like protein 2 (CHRDL2); assay: compounds binding chordin-like 2 – biochemical, small-molecule microarray, 635 nm fluorescence, primary screen (AID 1126); conditions: fluorescence 635 nm, higher = more signal;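 note: printed compound slides probed with Chrdl2 protein at 4 µg/mL for 1 h at 4 C; score merges 667 nm emission intensity with signal to noise over three replicate slides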
# [8] = target: Concanavalin-A (Canavalia ensiformis) (UniProt P02866); assay: compounds binding concanavalin A lectin – biochemical, small-molecule microarray, Alexa647 label, 635 nm, artefact control for SMM control protein annotation, primary screen (AID 1127); conditions: ConA-A647 binding fluorescence, higher = more signal;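 note: z combines 667 nm emission intensity with signal-to-noise across three replicate slides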
# [9] = compounds binding Alexa647 anti-His antibody – biochemical, small-molecule microarray, 635 nm fluorescence, artefact control for SMM control protein annotation, primary screen (AID 1128); conditions: higher = more signal;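 note: score merges feature fluorescence with signal-to-noise for each printed compound spot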
# [10] = test system: Human papillomavirus type 1a E7 protein (residues 1-88); assay: HPV1a E7 small-molecule binders, primary screen, biochemical, small-molecule microarray, residues 1-88, 635 nm (AID 1129); conditions: small-molecule microarray binding, fluorescence 635 nm; higher = more signal
# [11] = target: Focal adhesion kinase 1 (Homo sapiens) (UniProt Q05397); assay: PTK2 protein binding on printed compound slides – biochemical, small-molecule microarray, 635/667 nm fluorescence, BSA, DTT, primary screen (AID 1130); conditions: 635 nm fluorescence, higher = more signal;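 note: composite of spot emission at 667 nm and signal to noise over triplicate slides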
# [12] = test system: Fibrinogen (Alexa647-labelled); assay: Alexa647-fibrinogen binding to printed small molecules – biochemical, small-molecule microarray, 635/667 nm fluorescence, artefact control for SMM control-protein annotation, profiling panel (AID 1131); conditions: fibrinogen-A647 binding fluorescence, higher = more signal;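 note: z-score merges 667 nm fluorescence with per-spot signal-to-noise over triplicate slides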
# [13] = target: Follistatin (Homo sapiens) (UniProt P19883); assay: FST protein binding to printed compounds – biochemical, small-molecule microarray, 635/667 nm fluorescence, primary screen (AID 1132); conditions: 635 nm fluorescence, higher = more signal
# [14] = target: Fibroblast growth factor 2 (Homo sapiens) (UniProt P09038); assay: basic fibroblast growth factor binding to printed compounds – biochemical, small-molecule microarray, 635/667 nm fluorescence, primary screen (AID 1133); conditions: FGF2, fluorescence 635/667, higher = more signal
# [15] = JC-1 mitochondrial potential readout, lung cancer cells – cell-based, A549, JC-1 fluorescence, basal, 24 h, 100 nL, profiling panel (AID 1138); conditions: higher = more signal;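 note: A549 lung adenocarcinoma cells under basal conditions with no added stimulus; test concentration not given here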
# Lefty1 = Lefty1 protein binding to printed compounds – biochemical, small-molecule microarray, 635/667 nm fluorescence, primary screen (AID 1139); conditions: fluorescence 635/667, higher = more signal
# [16] = test system: wheat germ agglutinin (Triticum aestivum), Alexa647-labelled; assay: Alexa647-WGA lectin binding to printed small molecules – biochemical, small-molecule microarray, 635/667 nm fluorescence, artefact control for SMM control-protein annotation, profiling panel (AID 1140); conditions: WGA-A647 binding, 635 nm fluorescence, higher = more signal;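 note: score merges 667 nm feature emission with signal to noise over triplicate slides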
# [17] = target: Luciferin 4-monooxygenase (Photinus pyralis) (UniProt P08659); assay: inhibition of purified Photinus pyralis luciferase – biochemical, luminescence, purified enzyme, 2006 set, primary screen (AID 1141); conditions: purified firefly luciferase, SteadyGlo luminescence, 30 min; higher = more signal, called active from +8 up or from −8 down;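 note: cell-free assay with purified firefly luciferase at 100 ng per well in PBS; test concentration not given here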
# Sequence of Luciferin 4-monooxygenase (Photinus pyralis) (P08659 whole entry, looked up): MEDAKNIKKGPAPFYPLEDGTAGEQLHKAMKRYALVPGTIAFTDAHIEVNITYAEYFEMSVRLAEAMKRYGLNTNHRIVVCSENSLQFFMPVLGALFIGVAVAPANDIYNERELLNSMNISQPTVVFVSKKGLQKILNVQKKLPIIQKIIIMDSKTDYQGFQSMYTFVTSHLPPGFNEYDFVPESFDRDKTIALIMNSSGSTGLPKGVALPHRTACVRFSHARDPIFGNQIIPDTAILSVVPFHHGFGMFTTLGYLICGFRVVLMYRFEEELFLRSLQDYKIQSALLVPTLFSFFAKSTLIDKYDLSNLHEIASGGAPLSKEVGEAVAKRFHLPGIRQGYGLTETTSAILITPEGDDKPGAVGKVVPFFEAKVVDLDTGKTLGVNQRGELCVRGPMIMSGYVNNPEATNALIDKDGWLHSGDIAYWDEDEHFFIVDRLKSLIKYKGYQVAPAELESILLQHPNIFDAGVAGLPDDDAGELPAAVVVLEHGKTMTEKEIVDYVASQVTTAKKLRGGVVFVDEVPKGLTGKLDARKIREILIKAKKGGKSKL
# Sequence of Concanavalin-A (Canavalia ensiformis) (P02866 whole entry, looked up): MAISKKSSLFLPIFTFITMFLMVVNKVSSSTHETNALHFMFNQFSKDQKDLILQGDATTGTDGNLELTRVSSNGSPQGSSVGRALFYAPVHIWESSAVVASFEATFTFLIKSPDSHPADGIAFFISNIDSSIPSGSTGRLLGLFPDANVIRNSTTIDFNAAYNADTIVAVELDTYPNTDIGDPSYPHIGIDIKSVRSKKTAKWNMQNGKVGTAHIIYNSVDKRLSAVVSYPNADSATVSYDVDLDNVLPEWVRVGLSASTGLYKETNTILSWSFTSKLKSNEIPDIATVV
# Sequence of Follistatin (Homo sapiens) (P19883 whole entry, looked up): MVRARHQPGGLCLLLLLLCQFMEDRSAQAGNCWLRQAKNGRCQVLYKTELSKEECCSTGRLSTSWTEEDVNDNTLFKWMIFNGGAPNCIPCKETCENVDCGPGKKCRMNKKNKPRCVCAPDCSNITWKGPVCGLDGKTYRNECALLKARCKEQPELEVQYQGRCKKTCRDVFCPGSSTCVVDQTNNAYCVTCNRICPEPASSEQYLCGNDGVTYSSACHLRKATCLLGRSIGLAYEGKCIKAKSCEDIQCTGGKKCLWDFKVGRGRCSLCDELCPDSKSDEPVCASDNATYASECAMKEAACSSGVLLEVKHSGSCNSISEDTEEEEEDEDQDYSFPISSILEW
# Sequence of Fibroblast growth factor 2 (Homo sapiens) (P09038 whole entry, looked up): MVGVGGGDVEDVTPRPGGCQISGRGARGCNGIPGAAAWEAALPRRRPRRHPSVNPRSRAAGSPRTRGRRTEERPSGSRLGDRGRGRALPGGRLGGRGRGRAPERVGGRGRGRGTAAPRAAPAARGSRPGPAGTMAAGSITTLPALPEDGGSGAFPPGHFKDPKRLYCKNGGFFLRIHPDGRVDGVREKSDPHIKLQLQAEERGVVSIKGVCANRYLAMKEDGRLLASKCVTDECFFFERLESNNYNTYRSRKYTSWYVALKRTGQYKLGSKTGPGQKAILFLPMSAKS
# Sequence of Focal adhesion kinase 1 (Homo sapiens) (Q05397 whole entry, looked up): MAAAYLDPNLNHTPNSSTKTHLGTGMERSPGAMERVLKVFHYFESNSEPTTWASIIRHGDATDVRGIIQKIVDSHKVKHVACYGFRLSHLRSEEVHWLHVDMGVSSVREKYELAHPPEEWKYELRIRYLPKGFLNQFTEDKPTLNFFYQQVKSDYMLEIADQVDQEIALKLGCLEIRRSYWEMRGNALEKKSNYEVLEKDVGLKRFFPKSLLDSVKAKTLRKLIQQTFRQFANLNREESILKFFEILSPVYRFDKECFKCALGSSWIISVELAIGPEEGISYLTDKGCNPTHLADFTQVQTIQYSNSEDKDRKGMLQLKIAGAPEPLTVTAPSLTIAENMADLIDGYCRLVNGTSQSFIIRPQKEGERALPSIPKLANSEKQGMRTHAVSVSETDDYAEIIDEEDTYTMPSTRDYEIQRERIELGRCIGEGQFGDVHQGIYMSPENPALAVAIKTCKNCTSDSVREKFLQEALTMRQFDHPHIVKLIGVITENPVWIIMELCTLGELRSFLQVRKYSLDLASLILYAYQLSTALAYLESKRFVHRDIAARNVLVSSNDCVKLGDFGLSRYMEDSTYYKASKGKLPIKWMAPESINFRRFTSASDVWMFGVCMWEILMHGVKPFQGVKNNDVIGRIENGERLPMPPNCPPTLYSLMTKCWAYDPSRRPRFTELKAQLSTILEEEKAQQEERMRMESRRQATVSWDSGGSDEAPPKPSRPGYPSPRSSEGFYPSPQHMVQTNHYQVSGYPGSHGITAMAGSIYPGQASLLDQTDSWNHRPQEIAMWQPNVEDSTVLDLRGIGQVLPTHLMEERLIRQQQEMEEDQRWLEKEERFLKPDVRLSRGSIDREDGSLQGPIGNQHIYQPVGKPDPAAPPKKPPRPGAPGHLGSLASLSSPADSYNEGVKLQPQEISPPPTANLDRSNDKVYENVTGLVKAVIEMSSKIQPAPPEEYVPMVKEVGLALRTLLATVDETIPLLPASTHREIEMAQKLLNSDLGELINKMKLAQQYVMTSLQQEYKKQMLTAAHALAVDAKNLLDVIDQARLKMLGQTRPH
# Sequence of Albumin (Bos taurus) (P02769 whole entry, looked up): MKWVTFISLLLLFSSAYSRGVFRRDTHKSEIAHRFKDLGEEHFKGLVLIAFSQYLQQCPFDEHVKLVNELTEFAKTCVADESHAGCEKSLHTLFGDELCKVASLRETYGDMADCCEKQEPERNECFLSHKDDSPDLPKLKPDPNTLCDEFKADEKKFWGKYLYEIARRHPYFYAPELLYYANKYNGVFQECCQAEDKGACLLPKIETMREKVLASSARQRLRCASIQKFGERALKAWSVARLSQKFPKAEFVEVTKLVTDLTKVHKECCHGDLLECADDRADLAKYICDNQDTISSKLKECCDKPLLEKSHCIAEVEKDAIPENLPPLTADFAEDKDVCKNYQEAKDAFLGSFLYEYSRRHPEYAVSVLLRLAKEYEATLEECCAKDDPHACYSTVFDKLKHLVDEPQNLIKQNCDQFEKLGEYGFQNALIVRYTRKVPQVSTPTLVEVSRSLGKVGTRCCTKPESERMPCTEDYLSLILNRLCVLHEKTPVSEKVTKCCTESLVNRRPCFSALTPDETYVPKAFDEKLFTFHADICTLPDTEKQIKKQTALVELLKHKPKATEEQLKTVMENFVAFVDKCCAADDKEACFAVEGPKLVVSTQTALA
Structure (SMILES),composite z-score (Albumin (Bos taurus)),composite Z-score [1],composite z-score [2],composite z-score [3],composite z-score [4],composite z-score [5],composite z-score [6],composite z-score (Sam68 (KHDRBS1)),composite z-score [7],composite z-score [8],composite z-score [9],composite z-score [10],composite z-score [11],composite z-score [12],composite z-score [13],composite z-score [14],z-score [15],composite z-score (Lefty1),composite z-score [16],z-score [17]
O=C1C2C=CC(C(O)c3ccc(F)cc3)N(n3cnnc3)C2C(=O)N1Cc1ccccc1 (stereo not given),-0.224,0.878 (inactive),0.0065,-0.14,0.561,0.747,-0.138,-0.256,-0.62,-0.129,-0.782,-0.657,-0.284,-0.48,-0.524,-0.529,-1.3,-0.881,-0.271,1.24 (inactive)
COCCOC(=O)N1C(=O)[C@@]2(c3ccccc31)[C@H](C(=O)N1CCN(c3ncccn3)CC1)[C@H]1C(=O)O[C@H](c3ccccc3)[C@H](c3ccccc3)N1[C@@H]2c1ccc(O)cc1,0.303,-0.197 (inactive),-0.273,-0.237,0.597,1.15,0.421,1.02,0.271,1.1,1.12,0.613,0.585,0.675,-0.147,0.173,-0.189,0.0567,0.875,-0.378 (inactive)
Cc1ccc(S[C@]2(C(=O)NCCCN(C)C)CC(=O)N(C3CCCCC3)[C@@H]2c2ccc(CO)cc2)cc1,0.156,0.0469 (inactive),-0.182,-0.0761,0.228,-0.111,-0.183,-1.01,-1.18,-0.957,-0.693,-0.612,0.116,-1.43,-0.24,-0.852,1.28,-0.562,0.165,0.437 (inactive)
COCCCNC(=O)[C@]1(CCS(=O)(=O)c2ccccc2)N=C(c2ccc(OCCCO)cc2)O[C@@H]1c1ccccc1N=[N+]=[N-],1.02,0.778 (inactive),0.486,-0.143,0.569,2.39,0.371,1.31,-0.71,1.18,2.09,1.22,-0.0436,0.996,0.794,-0.138,0.789,-0.279,1.13,-10.1 (active)
O=C1O[C@@H](c2ccccc2)[C@@H](c2ccccc2)N2[C@@H](c3ccc(O)cc3)[C@]3(C(=O)Nc4ccc(C#CC5=CCCCC5)cc43)[C@@H](C(=O)NC[C@H](O)c3ccccc3)[C@H]12,0.375,0.486 (inactive),0.274,0.0556,0.401,2.1,0.553,1.31,1.13,1.05,0.219,1.19,0.134,0.925,1.45,1.69,-0.945,0.907,1,-1.38 (inactive)
C=C(/C(=C/C[C@H](OC(C)=O)c1cccc(OCCO)c1)c1cnc2ccccc2c1)C(C)C,0.195,0.896 (inactive),0.0701,-0.0859,0.547,0.276,-0.313,0.615,1.05,0.689,-0.373,0.68,0.151,-0.325,1.36,0.429,1.61,1.08,0.961,-1.19 (inactive)
NCCCCCCNC(=O)[C@@H]1C[C@@H]2C(=O)N[C@@H](CCCCN)C(=O)N2[C@@H]1c1cccc(OCCO)c1,-0.907,2.87 (inactive),0.645,0.163,0.584,-0.191,0.767,1.2,1.05,0.718,1.24,1.12,1.21,-0.0787,0.877,0.485,0.81,1.4,0.641,0.507 (inactive)
CC(C)(C)N1CC=CC23O[C@@H]4C=CCCOC(=O)C4[C@H]2C(=O)N(CCO)[C@@H]3C1=O (stereo not given in full),-0.0163,-0.391 (inactive),-0.13,0.226,0.282,-1.09,-0.155,-0.889,-0.267,-1.39,-0.513,-0.991,-0.541,0.0853,-0.607,0.23,-0.845,-0.551,-0.0465,0.0324 (inactive)
